A short description of assay [1]: qHTS assay to identify small molecule agonists of the androgen receptor (AR) signaling pathway in the presence of an antagonist - cell viability counter screen (AID 1259379). Also: nearly all actives have a fitted effect of over 25% in size. Also: potency is read from the fitted curve at half-maximal effect.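 As to activity change, negative = cytotoxicity: MDA-kb2 human breast cancer cells carrying an MMTV luciferase reporter; series mostly up to about 92 µM.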 In short, it runs like this: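 In MDA-kb2 cells (human breast carcinoma, MMTV-luciferase), compounds at 15 concentrations plus 3.0uM nilutamide; 16 hr, 37C, 0% CO2; CellTiter-Fluor fluorescence read for viability.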
On the technique in general: qHTS replaces the single test concentration by a dilution series.

Assay [2] can be described thus: qHTS assay to identify small molecule agonists of the estrogen receptor beta (ER-beta) signaling pathway - cell viability counter screen (AID 1259380). Also: nearly all actives have a fitted effect of over 30% in size. Also: potency is read from the fitted curve at half-maximal effect. The essentials:
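Viability of ER-beta-UAS-bla HEK293T cells was determined by CellTiter-Glo luminescence following 16 hr treatment with test compounds at 37C.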

Assay [3] can be described thus: qHTS assay to identify small molecule antagonists of the estrogen receptor beta (ER-beta) signaling pathway - cell viability counter screen (AID 1259382). Also: nearly all actives have a fitted effect of over 55% in size. Also: potency is read from the fitted curve at half-maximal effect.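 As to activity change, negative = cytotoxicity: HEK293T cells carrying ER-beta-UAS-bla reporter stimulated with estradiol; series mostly up to about 92 µM.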 In short, it runs like this:
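Tox21 10K library tested in qHTS format on ER-beta-bla HEK293T cells stimulated with 1nM E2; 16 hr treatment at 37C. Same-well CellTiter-Glo luminescence served as the cell viability measure.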

Assay [4] deals with Estrogen receptor (Homo sapiens) (UniProt P03372). Nature of the assay: qHTS assay to identify small molecule agonists of the estrogen receptor alpha (ER-alpha) signaling pathway in the presence of an antagonist (AID 1259383; calls by dose curve; also: top concentration of the series differs between compounds; nearly all actives have a fitted effect of over 15% in size). In short, it runs like this: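 In VM7Luc4E2 cells, 4,000 per well, compounds at 15 concentrations were co-incubated 22hr at 37C with 10.0nM final ICI-182,780. Luminescence from the stably transfected 4×ERE-luciferase reporter was recorded 30min after ONE-Glo addition.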
Sequence of Estrogen receptor (Homo sapiens) (P03372 whole entry, looked up): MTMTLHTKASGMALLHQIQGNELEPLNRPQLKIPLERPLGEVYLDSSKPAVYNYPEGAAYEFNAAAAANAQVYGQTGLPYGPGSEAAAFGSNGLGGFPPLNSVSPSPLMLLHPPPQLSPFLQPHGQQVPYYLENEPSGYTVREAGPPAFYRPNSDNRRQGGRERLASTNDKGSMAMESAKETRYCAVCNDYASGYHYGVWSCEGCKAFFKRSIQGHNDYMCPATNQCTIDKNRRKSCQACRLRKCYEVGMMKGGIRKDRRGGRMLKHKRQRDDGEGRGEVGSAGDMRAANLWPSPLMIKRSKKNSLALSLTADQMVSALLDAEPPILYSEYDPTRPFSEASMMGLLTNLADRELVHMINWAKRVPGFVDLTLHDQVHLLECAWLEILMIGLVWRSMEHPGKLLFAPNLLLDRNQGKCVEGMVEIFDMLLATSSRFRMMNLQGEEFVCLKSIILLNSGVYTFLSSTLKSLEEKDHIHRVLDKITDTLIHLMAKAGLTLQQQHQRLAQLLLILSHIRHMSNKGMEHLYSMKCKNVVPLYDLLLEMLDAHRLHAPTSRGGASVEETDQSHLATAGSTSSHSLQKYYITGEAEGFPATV

Assay [5] is described as follows: qHTS assay to identify small molecule agonists or antagonists of the thyroid stimulating hormone receptor (TSHR) signaling pathway - wild type cell line counter screen (AID 1259384; calls by dose curve). The essentials: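 Wild-type Hek293 cells, 800/well, 18 h at 37C, then compound with Ro20-1724 for 30 min RT. cAMP by HTRF (cAMP-d2/anti-cAMP cryptate), 1 h RT, fluorescence read. 15 concentrations, triplicates.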

The target of assay [6] is Thyrotropin receptor (Homo sapiens) (UniProt P16473). Nature of the assay: qHTS assay to identify small molecule antagonists of the thyroid stimulating hormone receptor (TSHR) signaling pathway (AID 1259385; calls by dose curve; also: nearly all actives have a fitted effect of over 20% in size). In short, it runs like this:
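TSHR-HEK293 cells (800/well) plated 18 h, then compounds with Ro20-1724 and TSH at 1.5 ng/mL final, 30 min at room temperature. cAMP quantified by HTRF (cAMP-d2/anti-cAMP-cryptate, 1 h); 15 concentrations in triplicate.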

The nature of assay [7]: qHTS assay to identify small molecule agonists of the estrogen receptor alpha (ER-alpha) signaling pathway in the presence of an antagonist - cell viability counter screen (AID 1259386).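 Also: series mostly up to about 92 µM; cells exposed to compounds for 22 h at 37 °C before the viability read; nearly all actives have a fitted effect of over 30% in size.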 In short, it runs like this: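 Fluorescent CellTiter-Fluor viability signal from VM7Luc4E2 cells, with the reagent added during the final hour of a 22hr compound exposure at 37C in the presence of 10.0nM ICI-182,780.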

Assay [8] addresses Progesterone receptor (Homo sapiens) (UniProt P06401). Nature of the assay: qHTS assay to identify small molecule agonists of the progesterone receptor (PR) signaling pathway (AID 1346784; calls by dose curve; also: nearly all actives have a fitted effect of over 30% in size). The essentials: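 Cells (PR-UAS-bla HEK 293T, GripTite) were plated in assay medium containing 2% charcoal-stripped FBS and incubated 6 hr. Test compounds in DMSO were added for 16 hr at 37C. FRET substrate was then loaded for 2 hr at room temperature before fluorescence reading.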

Assay [9] shares this target. Nature of the assay: qHTS assay to identify small molecule antagonists of the progesterone receptor (PR) signaling pathway (AID 1346795; active = well fitted inhibition curve with a large enough effect in the signal ratio in the repeat runs, not every such curve was filed as active; the % refers to the signal ratio). In short, it runs like this:
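Antagonist mode: compounds tested against 1 nM (final) promegestone stimulation in HEK293T cells expressing PR-UAS-bla reporter, 16 hr at 37C, 5% CO2; beta-lactamase activity detected via B/G FRET substrate after 2 hr at room temperature.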

Assay [10] is described as follows: qHTS assay to identify small molecule antagonists of the progesterone receptor (PR) signaling pathway - cell viability counter screen (AID 1346798). Also: nearly all actives have a fitted effect of over 50% in size. Also: potency is read from the fitted curve at half-maximal effect. As to activity change, negative = cytotoxicity: series mostly up to about 92 µM. The essentials:
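Counter screen for cytotoxicity: viability of PR-UAS-bla HEK293T cells was measured with CellTiter-Glo luminescence following 16 hr compound exposure in the presence of R5020.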

The nature of assay [11]: qHTS assay to identify small molecule antagonists of the TGF-beta/Smad signaling pathway - cell viability counter screen (AID 1346824). Also: nearly all actives have a fitted effect of over 50% in size. Also: potency is read from the fitted curve at half-maximal effect. The essentials:
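SBE-bla HEK 293T cells, incubated overnight, then compound plus 0.25 ng/mL TGF-beta1 (stock added) for 5 hr at 37 C. Viability was read in the same wells by CellTiter-Glo luminescence after 30 min at room temperature.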

Assay [12] can be described thus: qHTS assay to identify small molecule agonists of the TGF-beta/Smad signaling pathway - cell viability counter screen (AID 1346829). Also: nearly all actives have a fitted effect of over 45% in size. Also: potency is read from the fitted curve at half-maximal effect. As to activity change, negative = cytotoxicity: top concentration of the series differs between compounds. In short, it runs like this:
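Same-well cytotoxicity: CellTiter-Glo added after the 2 hr room-temperature beta-lactamase substrate step, luminescence measured 30 min later; cells had 5 hr of compound at 37 C.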

Assay [13] can be described thus: qHTS assay to identify small molecule agonists of the TGF-beta/Smad signaling pathway (AID 1346859; active = well fitted activation curve with a large enough effect in the signal ratio in the repeat runs, not every such curve was filed as active; the % refers to the signal ratio; also: series mostly up to about 77 µM). The essentials: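 Reporter line: HEK 293T with stably integrated SBE-controlled beta-lactamase. Compound exposure lasts 5 hr at 37 C and 5% CO2; substrate loading follows for 2 hr at room temperature, with emission read at 460 and 530 nm.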
In assay [14] the target is Thyrotropin-releasing hormone receptor (Homo sapiens) (UniProt P34981). The experiment in a line: qHTS assay to identify small molecule antagonists of the thyrotropin-releasing hormone receptor (TRHR) signaling pathway (AID 1346877; active = well fitted inhibition curve with a large enough effect in the repeat runs, not every such curve was filed as active; also: series mostly up to about 51 µM). The essentials: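 In this cell-based calcium flux format, HEK293 cells expressing TRHR received test compound for 5 min before the agonist TRH (1 nM final). Dye loading lasted 2 h at 37 °C.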
Sequence of Thyrotropin-releasing hormone receptor (Homo sapiens) (P34981 whole entry, looked up): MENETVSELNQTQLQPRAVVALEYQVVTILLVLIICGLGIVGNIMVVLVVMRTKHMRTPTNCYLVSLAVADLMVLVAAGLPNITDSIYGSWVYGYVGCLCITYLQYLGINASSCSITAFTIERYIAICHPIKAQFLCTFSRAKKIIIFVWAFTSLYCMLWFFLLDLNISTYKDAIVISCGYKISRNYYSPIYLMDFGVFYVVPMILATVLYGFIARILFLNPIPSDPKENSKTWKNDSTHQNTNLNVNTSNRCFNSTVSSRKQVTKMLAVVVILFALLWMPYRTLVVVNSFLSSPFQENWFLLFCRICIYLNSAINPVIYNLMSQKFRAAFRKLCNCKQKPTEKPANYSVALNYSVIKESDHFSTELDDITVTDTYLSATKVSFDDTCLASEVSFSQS

Assay [15] has the same target. The experiment in a line: qHTS assay to identify small molecule agonists of the thyrotropin-releasing hormone receptor (TRHR) signaling pathway (AID 1346891; calls by dose curve; also: series mostly up to about 58 µM). In short, it runs like this:
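Cells: TRHR-Hek293, seeded and incubated 18 h. Dye loading: 2 h at 37 °C. Compound added from DMSO stock by pin tool. Read-out: kinetic calcium fluorescence over 3 min.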

The nature of assay [16]: Human pregnane X receptor (PXR) small molecule agonists, qHTS cell viability counter screen (AID 1346977). Also: nearly all actives have a fitted effect of over 50% in size. Also: potency is read from the fitted curve at half-maximal effect. The essentials: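 Cytotoxicity counter screen run in the same wells as the PXR luciferase assay, using PXR-Luc HepG2 cells in charcoal-stripped serum medium. Viability: CellTiter-Fluor fluorescence after 24hr compound treatment.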
A short description of assay [17]: Caspase-3/7 induction in HepG2 cells by small molecules, qHTS assay (AID 1346978). Also: nearly all actives have a fitted effect of over 15% in size. Also: potency is read from the fitted curve at half-maximal effect. The essentials:
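Wild-type HepG2 cells, 2,000/well, settled 5 hr at 37 C and 5% CO2, then compound-treated for 17 hr; caspase-3/7 activity read by luminescent Caspase-Glo 3/7 after 30 min at room temperature.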

The nature of assay [18]: Caspase-3/7 induction in CHO-K1 cells by small molecules, qHTS cell viability counter screen (AID 1346979). Also: nearly all actives have a fitted effect of over 35% in size. Also: potency is read from the fitted curve at half-maximal effect. In short, it runs like this:
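Cytotoxicity counter screen run in parallel with the caspase-3/7 assay: CHO-K1 cells, 16hr compound treatment at 37C, then CellTiter-Fluor for 1hr before fluorescence reading.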

Assay [19] is described as follows: qHTS assay to identify small molecule agonists of the progesterone receptor (PR) signaling pathway - cell viability counter screen (AID 1346799; calls by dose curve; also: nearly all actives have a fitted effect of over 45% in size; also: potency is read from the fitted curve at half-maximal effect). In short, it runs like this: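 Cells (PR-UAS-bla HEK293T) are plated at 3,000/well in 2% charcoal-stripped FBS medium, rested 6 hr, dosed and incubated 16 hr at 37C. CellTiter-Glo is then added and luminescence measured after 30 min at room temperature.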

A number with no mark means an inactive call. Inconclusive results are not listed. Active and inactive are the calls of the source. Unless noted, calls follow the shape of the dose curve; as a rule, active = well fitted curve in the direction sought with a large enough effect in the repeat runs; inconclusive = weak or mixed curves; inactive = no such curve, though single readings can be large; an effect the other way counts as inactive or inconclusive.
% is scaled to controls: 0 for no effect and ±100 for the full control effect.

Sequence of Thyrotropin receptor (Homo sapiens) (P16473 whole entry, looked up): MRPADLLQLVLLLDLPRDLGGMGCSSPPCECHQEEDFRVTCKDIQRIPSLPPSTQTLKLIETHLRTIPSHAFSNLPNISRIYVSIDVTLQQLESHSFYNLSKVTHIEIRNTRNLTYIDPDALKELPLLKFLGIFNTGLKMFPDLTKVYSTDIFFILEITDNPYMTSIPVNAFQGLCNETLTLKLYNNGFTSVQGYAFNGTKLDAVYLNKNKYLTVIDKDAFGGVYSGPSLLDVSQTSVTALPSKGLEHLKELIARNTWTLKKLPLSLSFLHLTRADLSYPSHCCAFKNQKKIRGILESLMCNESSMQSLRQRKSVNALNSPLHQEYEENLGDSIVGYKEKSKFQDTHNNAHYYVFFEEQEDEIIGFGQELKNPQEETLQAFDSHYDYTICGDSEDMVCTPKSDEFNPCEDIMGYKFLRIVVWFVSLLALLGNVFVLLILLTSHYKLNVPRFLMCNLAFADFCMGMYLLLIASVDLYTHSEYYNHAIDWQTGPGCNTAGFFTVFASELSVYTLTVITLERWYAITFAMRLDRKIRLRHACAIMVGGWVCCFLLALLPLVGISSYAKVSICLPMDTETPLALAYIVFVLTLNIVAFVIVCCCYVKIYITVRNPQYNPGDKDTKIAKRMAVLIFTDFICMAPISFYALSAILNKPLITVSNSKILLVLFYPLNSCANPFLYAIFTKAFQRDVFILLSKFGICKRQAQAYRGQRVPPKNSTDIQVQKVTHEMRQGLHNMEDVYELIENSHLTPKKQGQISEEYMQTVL
Sequence of Progesterone receptor (Homo sapiens) (P06401 whole entry, looked up): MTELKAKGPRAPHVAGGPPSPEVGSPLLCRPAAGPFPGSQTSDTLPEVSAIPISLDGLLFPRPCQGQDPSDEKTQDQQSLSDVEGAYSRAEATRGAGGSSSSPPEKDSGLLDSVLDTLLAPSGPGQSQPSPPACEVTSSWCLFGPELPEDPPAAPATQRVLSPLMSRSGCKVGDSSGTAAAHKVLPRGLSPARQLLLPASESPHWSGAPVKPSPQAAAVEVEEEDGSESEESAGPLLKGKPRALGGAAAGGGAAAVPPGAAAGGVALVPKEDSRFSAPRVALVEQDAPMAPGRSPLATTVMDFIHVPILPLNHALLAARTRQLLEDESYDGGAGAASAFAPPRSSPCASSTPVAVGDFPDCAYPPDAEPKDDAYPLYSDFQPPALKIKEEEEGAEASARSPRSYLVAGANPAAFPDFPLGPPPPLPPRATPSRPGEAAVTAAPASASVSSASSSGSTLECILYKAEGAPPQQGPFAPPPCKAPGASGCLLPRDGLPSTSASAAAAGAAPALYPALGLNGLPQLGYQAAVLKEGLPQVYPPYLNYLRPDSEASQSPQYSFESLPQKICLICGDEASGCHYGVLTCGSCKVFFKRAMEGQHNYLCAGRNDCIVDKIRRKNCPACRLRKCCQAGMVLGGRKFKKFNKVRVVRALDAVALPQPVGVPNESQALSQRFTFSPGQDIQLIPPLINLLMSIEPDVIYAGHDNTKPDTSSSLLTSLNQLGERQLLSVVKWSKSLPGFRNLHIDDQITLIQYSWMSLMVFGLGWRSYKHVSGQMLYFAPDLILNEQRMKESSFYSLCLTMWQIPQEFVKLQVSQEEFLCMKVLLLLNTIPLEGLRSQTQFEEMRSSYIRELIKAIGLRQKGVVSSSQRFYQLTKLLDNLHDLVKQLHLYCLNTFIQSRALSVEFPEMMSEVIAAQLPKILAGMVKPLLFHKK

For `C=C(C)CCO`, the Potency result in [1], in assay [2], in assay [3], in assay [4], in assay [5] and in assay [6] was “inactive” each time. Moreover, the Potency entry in [7], in assay [9], in assay [10], in assay [11], in assay [12] and in [14] was “inactive” in each case. Further, the Potency result in assay [15], in assay [16], in [17] and in assay [18] was “inactive” in each case. Besides, the compound was called inactive in [8] and in [13].
Consider `CO[Si](OC)(c1ccccc1)c1ccccc1`, for which the Potency result in assay [1], in assay [2], in assay [3], in assay [5], in assay [6] and in assay [7] was “inactive” each time. For the same compound, the Potency entry in assay [11], in assay [12], in assay [14], in [15], in [16] and in [17] was “inactive” in each case. The call in assay [8] and in [13] was inactive.
Consider `Oc1ccc(C2(c3ccc(O)c(C4CCCCC4)c3)CCCCC2)cc1C1CCCCC1`, for which the Potency in assay [1] is 43.3 µM (active); in assay [2], 19.3 µM (active); in assay [3] it was 27.3 µM (active); in assay [10], 43.3 µM (active); in assay [19], 27.3 µM (active); in assay [11] it was 43.6 µM (active). The Potency in [12] was 49 µM (active); in assay [16], 19.3 µM (active); in assay [17] it was 24.3 µM (active); in [18], 13.7 µM (active). The Potency result in assay [4], in assay [5], in assay [14] and in assay [15] was “inactive” each time.
As for `CCCC(C)C=O` (centres undefined), the Potency entry in assay [1], in assay [2], in assay [3], in [4], in [5] and in [6] was “inactive” throughout. In addition, the Potency entry in assay [7], in [9], in [10], in assay [11], in assay [12] and in [14] was “inactive” each time. Further, the Potency result in assay [15], in assay [16], in [17] and in [18] was “inactive” in each case. In addition, the outcome in assay [8] and in assay [13] was inactive.
Consider `CCSCC`, for which the Potency result in assay [1], in [2], in [3], in assay [4], in [7] and in [11] was “inactive” throughout. Also, the Potency result in assay [12], in [14], in assay [15], in assay [17] and in assay [18] was “inactive” throughout. Moreover, the call in [13] was inactive.
For the compound `C=C[Si](C)(C)Cl`, the activity change, negative = cytotoxicity in assay [1] is -1.9% [at 8.39 µM]; in assay [2], 0.271% [at 8.39 µM]; in assay [3] it was 6.43% [at 8.39 µM]; in [7] it was 0.757% [at 8.39 µM]; in assay [10], -4.28% [at 8.39 µM]; in assay [19] it was -13.4% [at 8.39 µM]. Moreover, the activity change, negative = cytotoxicity in assay [12] was 9.12% [at 6.97 µM]; in assay [16], 1.3% [at 8.39 µM]; in [18] it was 6.64% [at 8.39 µM]. In addition, the activation in [4] is -1.47% [at 8.39 µM]; in [8], 0.63% [at 8.39 µM]; in assay [13], 0.312% [at 6.97 µM]; in [15], 0.0082% [at 5.23 µM]. Further, the cAMP activity change in assay [5] is -4.27% [at 8.39 µM, hits give high values]. The activity change, negative = inhibition in [6] is 0.177% [at 8.39 µM]. Besides, in [11], the viability change, negative = cytotoxic was 9.11% [at 6.97 µM]. Further, the activity, negative = inhibition in assay [14] is 2.56% [at 4.65 µM]. Besides, the caspase activation in [17] is -0.0006% [at 8.39 µM].
